What all share (assay): DAPPL (digital affinity profiling via proximity ligation, sequencing); 10 mM Tris-HCl pH 7.5, 50 mM NaCl, 1 mM DTT, 4% glycerol, room temperature, 30 min; GST-TFs on glutathione beads, 16-mer random dsDNA library, 0.1% formaldehyde crosslink after washing; high values mean tight binding
Settings in all cases: protein: recombinant; tags: N-terminal GST; dsDNA, one strand shown

In assay [1] the target is T1, ETV2 (Homo sapiens, UniProt O00321 1-342).
T1 sequence: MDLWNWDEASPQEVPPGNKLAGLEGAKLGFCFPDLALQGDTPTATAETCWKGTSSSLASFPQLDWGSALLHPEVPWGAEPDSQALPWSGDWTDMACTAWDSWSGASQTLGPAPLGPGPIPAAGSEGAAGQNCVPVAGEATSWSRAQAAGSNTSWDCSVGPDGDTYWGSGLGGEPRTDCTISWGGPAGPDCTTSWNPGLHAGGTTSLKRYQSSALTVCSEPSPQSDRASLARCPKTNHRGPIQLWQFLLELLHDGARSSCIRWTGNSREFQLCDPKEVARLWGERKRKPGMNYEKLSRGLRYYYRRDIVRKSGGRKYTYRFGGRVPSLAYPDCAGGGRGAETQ
In short, it runs like this: (§1)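 The binding signal reported is, for every hexamer, its read frequency for a factor over its read frequency for the tag-only sample. Reads came from pools of yeast-expressed, GST-fused human transcription factors on glutathione beads, barcoded with DNA and mixed with that sample, which were incubated with 200 nmole of a random double-stranded 16-mer DNA library in Tris/NaCl/DTT/glycerol buffer at room temperature for 30 min. After washing, the pools were crosslinked with 0.1% formaldehyde, proximity-ligated with BsaI/T4 ligase for 1 h at 37 °C, PCR-amplified and sequenced on an Illumina NextSeq500.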

In assay [2] the target is T2, ELF3 (Homo sapiens, UniProt P78545 1-371).
T2 sequence: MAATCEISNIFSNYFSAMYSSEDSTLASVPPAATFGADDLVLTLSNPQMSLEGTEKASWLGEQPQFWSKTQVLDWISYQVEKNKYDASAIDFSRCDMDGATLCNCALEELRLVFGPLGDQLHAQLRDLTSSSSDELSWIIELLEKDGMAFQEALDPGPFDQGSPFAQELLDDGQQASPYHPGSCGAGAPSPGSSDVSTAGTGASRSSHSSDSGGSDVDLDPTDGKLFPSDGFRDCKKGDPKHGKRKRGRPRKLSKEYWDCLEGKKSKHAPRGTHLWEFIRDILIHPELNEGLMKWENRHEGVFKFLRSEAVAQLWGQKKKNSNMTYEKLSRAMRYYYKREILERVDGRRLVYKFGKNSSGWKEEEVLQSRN
In short, it runs like this: as §1

The target of assay [3] is ETV1 (Homo sapiens, UniProt P50549 1-477). The method in brief: as §1
Sequence of ETV1 (P50549 whole entry): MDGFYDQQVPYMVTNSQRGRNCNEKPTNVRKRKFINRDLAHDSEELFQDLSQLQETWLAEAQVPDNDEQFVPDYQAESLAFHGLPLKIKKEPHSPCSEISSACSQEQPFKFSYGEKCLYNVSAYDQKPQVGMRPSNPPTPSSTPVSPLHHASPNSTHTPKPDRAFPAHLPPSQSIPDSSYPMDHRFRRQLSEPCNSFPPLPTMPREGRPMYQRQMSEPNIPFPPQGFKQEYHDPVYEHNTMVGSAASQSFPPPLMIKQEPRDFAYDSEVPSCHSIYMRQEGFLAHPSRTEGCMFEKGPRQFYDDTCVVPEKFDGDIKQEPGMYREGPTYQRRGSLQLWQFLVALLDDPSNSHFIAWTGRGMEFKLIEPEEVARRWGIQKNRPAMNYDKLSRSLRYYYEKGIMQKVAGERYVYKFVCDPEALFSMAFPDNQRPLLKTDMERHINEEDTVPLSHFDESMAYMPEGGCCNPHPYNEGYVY
Assay [4] deals with T3, ERF (Homo sapiens, UniProt P50548 1-548).
T3 sequence: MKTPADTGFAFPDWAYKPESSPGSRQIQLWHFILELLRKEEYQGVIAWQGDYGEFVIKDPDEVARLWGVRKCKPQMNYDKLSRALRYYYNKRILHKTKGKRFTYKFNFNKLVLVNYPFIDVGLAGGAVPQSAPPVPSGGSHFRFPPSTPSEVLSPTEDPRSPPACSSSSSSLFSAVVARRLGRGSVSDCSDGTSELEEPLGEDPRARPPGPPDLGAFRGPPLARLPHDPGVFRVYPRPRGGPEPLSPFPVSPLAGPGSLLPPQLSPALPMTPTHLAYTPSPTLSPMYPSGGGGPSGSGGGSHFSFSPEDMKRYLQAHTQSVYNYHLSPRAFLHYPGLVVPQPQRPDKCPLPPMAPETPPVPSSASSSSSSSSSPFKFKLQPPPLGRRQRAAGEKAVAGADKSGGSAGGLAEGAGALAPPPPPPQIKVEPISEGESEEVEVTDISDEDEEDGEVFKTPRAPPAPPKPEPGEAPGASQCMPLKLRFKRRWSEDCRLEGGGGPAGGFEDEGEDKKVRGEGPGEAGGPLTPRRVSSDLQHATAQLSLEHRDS
In short, it runs like this:
as §1

For assay [5], the target named is T4, ETV3L (Homo sapiens, UniProt Q6ZN32 1-361).
T4 sequence: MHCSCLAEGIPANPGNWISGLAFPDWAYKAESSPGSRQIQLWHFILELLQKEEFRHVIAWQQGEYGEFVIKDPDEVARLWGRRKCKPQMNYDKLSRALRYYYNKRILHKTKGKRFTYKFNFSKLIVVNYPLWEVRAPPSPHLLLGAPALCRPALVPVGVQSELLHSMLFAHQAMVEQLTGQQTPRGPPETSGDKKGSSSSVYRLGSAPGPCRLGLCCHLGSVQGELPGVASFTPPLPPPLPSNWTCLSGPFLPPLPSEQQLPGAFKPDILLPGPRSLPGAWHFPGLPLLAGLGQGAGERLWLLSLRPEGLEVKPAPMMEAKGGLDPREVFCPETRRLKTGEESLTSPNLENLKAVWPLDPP
In short, it runs like this: as §1

Assay [6] addresses T5, ETS2 (Homo sapiens, UniProt P15036 1-469).
T5 sequence: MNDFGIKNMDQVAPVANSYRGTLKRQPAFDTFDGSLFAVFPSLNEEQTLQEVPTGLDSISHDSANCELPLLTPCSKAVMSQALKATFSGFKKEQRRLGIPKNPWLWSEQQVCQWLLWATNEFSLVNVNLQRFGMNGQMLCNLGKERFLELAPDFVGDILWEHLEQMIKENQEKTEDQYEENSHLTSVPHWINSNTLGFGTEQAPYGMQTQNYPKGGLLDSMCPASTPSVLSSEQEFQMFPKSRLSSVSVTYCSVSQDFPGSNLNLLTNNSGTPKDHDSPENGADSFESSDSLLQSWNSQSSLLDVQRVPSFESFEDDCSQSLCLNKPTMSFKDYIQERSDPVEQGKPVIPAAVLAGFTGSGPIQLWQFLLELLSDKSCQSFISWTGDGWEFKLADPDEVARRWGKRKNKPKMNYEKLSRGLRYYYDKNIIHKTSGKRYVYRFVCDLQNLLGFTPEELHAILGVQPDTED
In short, it runs like this:
as §1

The target in assay [7] is T6, SPDEF (Homo sapiens, UniProt O95238 1-335).
T6 sequence: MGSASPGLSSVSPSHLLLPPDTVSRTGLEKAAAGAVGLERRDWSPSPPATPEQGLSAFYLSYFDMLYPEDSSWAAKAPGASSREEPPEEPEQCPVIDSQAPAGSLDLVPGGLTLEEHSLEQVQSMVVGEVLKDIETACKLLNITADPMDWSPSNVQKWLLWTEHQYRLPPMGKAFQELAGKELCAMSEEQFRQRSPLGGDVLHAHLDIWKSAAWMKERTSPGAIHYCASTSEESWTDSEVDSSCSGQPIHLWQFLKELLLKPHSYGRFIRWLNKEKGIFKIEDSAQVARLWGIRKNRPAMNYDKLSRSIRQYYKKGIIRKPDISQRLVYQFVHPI
In short, it runs like this: as §1

The target in assay [8] is T7, ETV7 (Homo sapiens, UniProt Q9Y603 1-341).
T7 sequence: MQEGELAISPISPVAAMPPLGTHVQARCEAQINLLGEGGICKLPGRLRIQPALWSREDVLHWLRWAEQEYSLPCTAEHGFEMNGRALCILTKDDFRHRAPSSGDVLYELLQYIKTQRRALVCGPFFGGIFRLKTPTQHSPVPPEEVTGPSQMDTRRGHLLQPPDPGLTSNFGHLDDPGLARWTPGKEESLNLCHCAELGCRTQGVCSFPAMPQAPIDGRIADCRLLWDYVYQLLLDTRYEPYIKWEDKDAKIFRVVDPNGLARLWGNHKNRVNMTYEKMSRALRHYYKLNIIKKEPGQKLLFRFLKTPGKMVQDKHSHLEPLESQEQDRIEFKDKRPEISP
The method in brief: as §1

Assay [9] has as its target T8, ETV3 (Homo sapiens, UniProt P41162-2 1-143).
T8 sequence: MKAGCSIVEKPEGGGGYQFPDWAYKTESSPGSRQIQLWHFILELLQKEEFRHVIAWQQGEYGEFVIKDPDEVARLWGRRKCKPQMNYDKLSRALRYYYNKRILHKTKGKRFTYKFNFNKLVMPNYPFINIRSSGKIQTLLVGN
The method in brief: as §1

The target of assay [10] is ETV6 (Homo sapiens, UniProt P41212 1-452). In short, it runs like this: as §1
Sequence of ETV6 (P41212 whole entry): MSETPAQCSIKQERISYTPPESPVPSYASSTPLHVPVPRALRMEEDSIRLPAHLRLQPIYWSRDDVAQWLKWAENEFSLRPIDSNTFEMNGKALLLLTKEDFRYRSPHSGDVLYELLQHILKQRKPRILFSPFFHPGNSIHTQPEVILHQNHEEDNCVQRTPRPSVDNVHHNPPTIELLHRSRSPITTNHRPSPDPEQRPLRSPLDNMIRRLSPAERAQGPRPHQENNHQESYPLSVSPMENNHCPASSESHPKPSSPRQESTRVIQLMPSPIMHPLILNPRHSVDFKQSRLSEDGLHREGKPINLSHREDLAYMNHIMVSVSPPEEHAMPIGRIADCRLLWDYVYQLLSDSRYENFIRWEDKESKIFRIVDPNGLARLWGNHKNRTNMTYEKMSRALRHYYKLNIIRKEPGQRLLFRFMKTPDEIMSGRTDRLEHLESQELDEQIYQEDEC

As for TCAAGT, the binding signal in assay [1] is 1.06 fold enrichment (6-mer frequency, TF over GST control); in [2], 1.13 fold enrichment (6-mer frequency, TF over GST control); in [3], 1.15 fold enrichment (6-mer frequency, TF over GST control); in assay [4] it was 1.06 fold enrichment (6-mer frequency, TF over GST control); in assay [5], 1.12 fold enrichment (6-mer frequency, TF over GST control); in assay [6], 1.09 fold enrichment (6-mer frequency, TF over GST control). The binding signal in [7] is 1.17 fold enrichment (6-mer frequency, TF over GST control); in [8], 1.03 fold enrichment (6-mer frequency, TF over GST control); in assay [9], 1.1 fold enrichment (6-mer frequency, TF over GST control); in [10] it was 1.07 fold enrichment (6-mer frequency, TF over GST control).

Values taken from PMC7862700, “An all-to-all approach to the identification of sequence-specific readers for epigenetic DNA modifications on cytosine”.
